According to PubChem BioAssay AID2330 (Broad Institute, 2010):
About 2,800 (7.6%) of roughly 37,000 compounds were called active. Inconclusive results (about 1%) are left out. This is one part of a sample in which actives are shown more often than they occur. Rule as the data show it: active = inhibition above about 80%; inconclusive = no clear call, values can overlap the other calls; inactive = below that.

Assay: NOMO-1 AML cell viability reduction, primary screen, STK33 inhibitor project, CellTiter-Glo luminescence (AID 2330)
Conditions: NOMO-1 AML viability, 72 h, active compounds read high, concentration not given here

Row | SMILES | inhibition
1 | N#Cc1c(SCC(=O)Nc2ccccc2)ncc2cc3ccccc3nc12 | 110% (active)
2 | c1ccc(-n2c(SCc3nc4ccccc4s3)nnc2-c2ccncc2)cc1 | 37.8% (inactive)
3 | O=C(c1cc([N+](=O)[O-])ccc1NCc1cccnc1)N1CCOCC1 | -0.79% (inactive)
4 | COCc1nc2c([nH]1)C(c1ccccc1COc1ccc(Cl)cc1)C(C#N)=C(N)O2 (centres undefined) | 111% (active)
5 | COc1ccc(S(=O)(=O)N(C)C[C@H]2Oc3ccc(NS(=O)(=O)c4ccc(C)cc4)cc3CC(=O)N([C@@H](C)CO)C[C@@H]2C)cc1 | 16.4% (inactive)
6 | C[C@H](CO)N1C[C@H](C)[C@H](CN(C)S(=O)(=O)c2ccc(Cl)cc2)Oc2c(NS(C)(=O)=O)cccc2C1=O | 9.14% (inactive)
7 | C[C@@H]1CC[C@]2(C)[C@H](CC[C@@H](O)[C@]2(C)O)[C@@]1(C)CC(=O)c1ccoc1 | 9.78% (inactive)
8 | C[C@@H]1CCCCO[C@H](CN(C)S(=O)(=O)c2ccccc2)[C@@H](C)CN([C@H](C)CO)C(=O)c2cc(NC(=O)Nc3ccc(F)cc3)ccc2O1 | 33.7% (inactive)
9 | COC(=O)C(C)N(C#N)c1nc(C)nc(C)n1 (centres undefined) | 113% (active)
10 | O=C1c2ccccc2C(=O)C1c1cc(=O)[nH]c2c1ccc1ccccc12 | 11.8% (inactive)
11 | Nc1nnc(SCC(=O)Nc2ccc(Cl)cc2O)s1 | 14.9% (inactive)
12 | C[C@@H]1O[C@@H](O[C@H]2[C@@H](Oc3cc(O)c4c(c3)O[C@H](c3ccc(O)cc3)CC4=O)O[C@H](CO)[C@@H](O)[C@@H]2O)[C@H](O)[C@H](O)[C@H]1O | -11.7% (inactive)
13 | Cc1noc(C)c1S(=O)(=O)Nc1ccc2c(c1)CC(=O)N([C@H](C)CO)C[C@@H](C)[C@@H](CN(C)Cc1ccc(C(=O)O)cc1)O2 | -16.8% (inactive)
14 | Cc1noc(C)c1NC(=O)N(C)C[C@@H]1Oc2ccc(NS(C)(=O)=O)cc2C(=O)N([C@@H](C)CO)C[C@@H]1C | -15.6% (inactive)
15 | CC(C)=CC1C(C(=O)O)C1(C)C (centres undefined) | -10.7% (inactive)
16 | C[C@@H]1CN([C@H](C)CO)C(=O)Cc2cc(NC(=O)Nc3ccc4c(c3)OCO4)ccc2O[C@H]1CN(C)Cc1ccc(C(=O)O)cc1 | 20.5% (inactive)
17 | C[C@H]1CN([C@@H](C)CO)C(=O)Cc2cc(NC(=O)CCCN(C)C)ccc2O[C@@H]1CN(C)Cc1ccc(-c2ccccc2)cc1 | 24.3% (inactive)
18 | Cc1cc(=O)oc2cc(OCc3cccc(F)c3)ccc12 | 25.5% (inactive)
19 | CC(C)CC(C(=O)Nc1cccc([N+](=O)[O-])c1)N1C(=O)c2ccccc2C1=O (centres undefined) | 26.9% (inactive)

Row | SMILES | inhibition
20 | CCCc1nc2c(C)cc(-c3nc4ccccc4n3C)cc2n1Cc1ccc(-c2ccccc2C(=O)O)cc1 | 0.908% (inactive)
21 | CCOC(=O)c1cc(=O)c2ccc(OCc3ccccc3)cc2o1 | 105% (active)
22 | C[C@@H]1CN([C@H](C)CO)C(=O)Cc2cc(NC(=O)c3ccncc3)ccc2O[C@@H]1CN(C)Cc1ccncc1 | -19.5% (inactive)
23 | CCCn1c2ccccc2c2nnc(SCC(=O)Nc3cccc4ccccc34)nc21 | 9.77% (inactive)
24 | O=C(CSc1nc2sc3c(c2c(=O)[nH]1)CCC3)Nc1ccccc1C(F)(F)F | 26% (inactive)
25 | C[C@H](CO)N1C[C@H](C)[C@H](CN(C)C(=O)Nc2ccccc2)Oc2c(NC(=O)Nc3ccc(C(F)(F)F)cc3)cccc2C1=O | 96.2% (active)
26 | C[C@@H]1CN([C@H](C)CO)C(=O)c2cccc(NC(=O)c3nc4ccccc4s3)c2O[C@@H]1CN(C)C | 6.43% (inactive)
27 | CC(C)NC(=O)N(C)C[C@@H]1Oc2ccc(NS(=O)(=O)c3cn(C)cn3)cc2C(=O)N([C@@H](C)CO)C[C@@H]1C | 18.9% (inactive)
28 | S=c1nc2c(cnn2-c2ccccc2)c(Nc2ccccc2)[nH]1 | 12% (inactive)
29 | C[C@@H]1CN([C@@H](C)CO)C(=O)c2cc(NS(=O)(=O)c3ccccc3)ccc2O[C@H]1CN(C)CC1CCCCC1 | -8.05% (inactive)
30 | C[C@@H]1CN([C@H](C)CO)C(=O)c2cc(NC(=O)CCCCCC(=O)Nc3ccccc3N)ccc2O[C@@H]1CN(C)S(=O)(=O)c1ccc(Cl)cc1 | 53.5% (inactive)
31 | COc1cc(OC)c(NC(=O)CSc2nnc(-c3ccncc3)n2-c2ccccc2)cc1Cl | 37.4% (inactive)
32 | C[C@@H]1CN([C@H](C)CO)C(=O)c2cccc(NC(=O)c3nc4ccccc4s3)c2O[C@@H]1CN(C)Cc1ccc(Oc2ccccc2)cc1 | 54.9% (inactive)
33 | NC(=O)c1c(NC(=O)c2cnn3c(C(F)F)cc(-c4ccccc4)nc23)sc2c1CCCC2 | 112% (active)
34 | C[C@H](CO)N1C[C@H](C)[C@@H](CN(C)Cc2ccc(Cl)c(Cl)c2)Oc2c(NC(=O)Nc3ccccc3)cccc2C1=O | 59.3% (inactive)
35 | COC(=O)c1c(C)n(CCNc2ccc([N+](=O)[O-])cc2)c2ccc(O)cc12 | 32.6% (inactive)
36 | COc1ccc(NC(=O)C(=O)NCC(=O)Nc2cccc(C(F)(F)F)c2)cc1 | 14% (inactive)
37 | COC(=O)c1cc(C)sc1NC(=S)Nc1ncn(Cc2ccc(F)cc2Cl)n1 | 109% (active)
38 | C[C@H]1CN([C@@H](C)CO)C(=O)Cc2cc(NC(=O)Nc3ccc4c(c3)OCO4)ccc2O[C@H]1CN(C)CC1CC1 | 11.8% (inactive)
